In the antibiotic and cytotoxicity screens of Wong et al. (2023):
The whole screen tested about 39,000 compounds, of which about 3,300 (8.5%) were called active. Shown is part of a subset that was picked to be rich in actives.

system: HepG2; experiment: cytotoxicity call (relative viability < 0.9); conditions: 10 µM

| Compound | cytotoxicity call |
| --- | --- |
| C[C@@H]1CN([C@H](C)CO)S(=O)(=O)c2ccc(-c3cccc(C#N)c3)cc2O[C@H]1CN(C)C(=O)c1cccnc1 | inactive |
| C=CCC[C@@H](Cc1ccc(F)cc1)C(=O)OC[C@@H](Cc1c[nH]c2ccccc12)NC(=O)[C@@H](CC=C)CC(=O)N[C@@H](CO)Cc1ccccc1 | inactive |
| C[C@@H]1CN([C@H](C)CO)C(=O)Cc2cc(NC(=O)Nc3ccc4c(c3)OCO4)ccc2O[C@H]1CN(C)Cc1ccc(Oc2ccccc2)cc1 | inactive |
| C[C@H](CO)N1C[C@H](C)[C@H](CN(C)Cc2ccc(C(F)(F)F)cc2)Oc2ccc(NC(=O)Nc3ccc(F)cc3)cc2C1=O | inactive |
| COc1ccc(S(=O)(=O)N(C)C[C@H]2Oc3ccc(NS(=O)(=O)c4cccs4)cc3C(=O)N([C@@H](C)CO)C[C@H]2C)cc1 | inactive |
| COc1ccc(CN(C)C[C@@H]2Oc3c(NC(=O)c4cnccn4)cccc3C(=O)N([C@@H](C)CO)C[C@H]2C)cc1 | inactive |
| C[C@@H]1CN([C@@H](C)CO)C(=O)Cc2cc(NC(=O)Nc3ccc4c(c3)OCO4)ccc2O[C@H]1CN(C)S(C)(=O)=O | inactive |
| C[C@@H]1CN([C@@H](C)CO)C(=O)Cc2cc(NC(=O)CCCCCC(=O)Nc3ccccc3N)ccc2O[C@@H]1CN(C)Cc1ccc(Oc2ccccc2)cc1 | active |
| C[C@@H]1CCCCO[C@H](CN(C)Cc2ccc(Cl)c(Cl)c2)[C@H](C)CN([C@@H](C)CO)C(=O)c2cc(NS(=O)(=O)c3ccccc3)ccc2O1 | inactive |
| CC(C)NC(=O)N(C)C[C@H]1Oc2c(NC(=O)Nc3ccc4c(c3)OCO4)cccc2C(=O)N([C@@H](C)CO)C[C@H]1C | inactive |
| C[C@@H]1CN([C@H](C)CO)C(=O)c2cc(NC(=O)Nc3cccc4ccccc34)ccc2O[C@@H]1CN(C)Cc1ccc(C(=O)O)cc1 | inactive |
| COCC#Cc1ccc([C@@H]2[C@@H](CO)N3C(=O)CN(C(=O)CN4CCOCC4)C[C@H]23)cc1 | inactive |
| Cc1ccc(S(=O)(=O)N(C)C[C@@H]2Oc3ccc(NC(=O)CCN4CCOCC4)cc3C(=O)N([C@H](C)CO)C[C@@H]2C)cc1 | inactive |
| C[C@@H]1CN([C@@H](C)CO)C(=O)c2cc(NC(=O)Cc3cn(C)c4ccccc34)ccc2O[C@@H]1CN(C)C(=O)Nc1ccc(C(F)(F)F)cc1 | inactive |
| C[C@@H]1CN([C@@H](C)CO)C(=O)c2cc(NS(=O)(=O)c3ccc(Cl)cc3)ccc2O[C@@H](C)CCCCO[C@@H]1CN(C)C(=O)NC1CCCCC1 | inactive |
| C[C@H](CO)N1C[C@H](C)[C@H](CN(C)Cc2ccc(Cl)c(Cl)c2)Oc2ccc(NS(=O)(=O)c3ccc(Cl)cc3)cc2CC1=O | active |
| COc1ccc(NC(=O)N(C)C[C@@H]2OCCCC[C@H](C)Oc3ccc(NC(=O)c4ccccc4)cc3C(=O)N([C@H](C)CO)C[C@H]2C)cc1 | inactive |
| COc1ccc([C@@H]2CC=CC[C@H](C)Oc3ccccc3C(=O)N(C)[C@H](Cc3ccccc3)C(=O)N2)c(OC)c1 | inactive |
| C[C@@H]1CCCCO[C@@H](CN(C)Cc2ccccc2)[C@H](C)CN([C@H](C)CO)C(=O)c2cc(NC(=O)Nc3ccccc3)ccc2O1 | active |
| CN1C(=O)c2cc(NC(=O)c3cnccn3)ccc2OC[C@H]2O[C@H](CC(=O)N[C@H]3CCN(Cc4ccccc4)C3)CC[C@@H]21 | inactive |
| CN(C)CC(=O)N[C@H]1C=C[C@@H](CC(=O)O)O[C@@H]1CO | inactive |
| C[C@@H]1CCCCO[C@@H](CN(C)S(=O)(=O)c2ccc(Cl)cc2)[C@@H](C)CN([C@H](C)CO)C(=O)c2cc(NC(=O)Cc3ccccc3)ccc2O1 | inactive |
| COc1ccccc1CN1C(=O)c2ccccc2[C@](Cc2ccccc2I)(C(=O)NC2CC2)[C@@H]1c1ccc(CO)cc1 | active |

| Compound | cytotoxicity call |
| --- | --- |
| CC(=O)Nc1nnc(S(N)(=O)=O)s1 | inactive |
| CC(=O)OC1CCC2(C)C(CCC3(C)C2CCC24OC(=O)C5(CCC(C)C(C)C52)CCC34C)C1(C)C (centres undefined) | inactive |
| O=C(C[C@H]1CC[C@@H](NC(=O)CN2CCOCC2)[C@H](CO)O1)NC1CCC1 | inactive |
| C[C@@H]1CN([C@H](C)CO)C(=O)c2cc(NC(=O)Cc3cn(C)c4ccccc34)ccc2O[C@H]1CN(C)Cc1ccc(Oc2ccccc2)cc1 | inactive |
| C[n+]1ccc(/C2=C3\C=CC(=N3)/C(c3cc[n+](C)cc3)=c3/cc/c4[n]3[Fe][n]3c2ccc3/C(c2cc[n+](C)cc2)=C2/C=CC(=N2)\C=4c2cc[n+](C)cc2)cc1 | active |
| Cc1noc(C)c1S(=O)(=O)Nc1ccc2c(c1)C(=O)N([C@@H](C)CO)C[C@H](C)[C@H](CN(C)Cc1ccc3c(c1)OCO3)O2 | inactive |
| C[C@H](CO)N1C[C@H](C)[C@@H](CN(C)CC2CCCCC2)OCCCC[C@H](C)Oc2ccc(NC(=O)Nc3ccccc3)cc2C1=O | inactive |
| CN(C)CC(=O)N[C@@H]1CC[C@H](CCNS(=O)(=O)c2ccccc2)O[C@H]1CO | inactive |
| C[C@@H]1CCCCO[C@H](CN(C)S(=O)(=O)c2cccs2)[C@@H](C)CN([C@@H](C)CO)C(=O)c2cc(NC(=O)Nc3ccc(F)cc3)ccc2O1 | inactive |
| C[C@@H]1CN([C@@H](C)CO)C(=O)c2cccc(NC(=O)Nc3ccc(C(F)(F)F)cc3)c2O[C@H]1CN(C)S(=O)(=O)c1ccc(Cl)cc1 | inactive |
| COc1ccc(S(=O)(=O)N(C)C[C@@H]2Oc3c(NC(=O)Nc4c(C)noc4C)cccc3C(=O)N([C@H](C)CO)C[C@@H]2C)cc1 | inactive |
| C[C@H](CO)N1C[C@H](C)[C@H](CN(C)Cc2ccc(Oc3ccccc3)cc2)Oc2c(NS(=O)(=O)c3cccs3)cccc2C1=O | inactive |
| C[C@@H]1CCCCO[C@H](CN(C)Cc2ccc(C(=O)O)cc2)[C@@H](C)CN([C@@H](C)CO)C(=O)c2cc(NC(=O)c3ccccc3)ccc2O1 | inactive |
| C[C@@H]1CN([C@@H](C)CO)S(=O)(=O)c2ccc(C#CC3(O)CCCC3)cc2O[C@H]1CN(C)C(=O)Cc1ccncc1 | inactive |
| C[C@@H]1CN([C@H](C)CO)C(=O)c2cc(NC(=O)Nc3cccc4ccccc34)ccc2O[C@H]1CN(C)C(=O)Nc1ccc2c(c1)OCO2 | inactive |
| Cc1ccc(S(=O)(=O)Nc2ccc3c(c2)CC(=O)N([C@@H](C)CO)C[C@@H](C)[C@@H](CN(C)Cc2ccc(-c4ccccc4)cc2)O3)cc1 | active |
| CC(C)C[C@@H]1NC(=O)[C@@H]2C[C@H](C(=O)NCCCCCNC(=O)CS)[C@H](c3cccc(OCCO)c3)N2C1=O | inactive |
| C[C@H]1CN(C(=O)CSc2nnc3c4ccccc4n(Cc4cccc(Cl)c4)c3n2)CCN1C(=O)c1ccccc1F | inactive |
| Nc1cccc(=O)[nH]1 | inactive |
| COc1cccc(NC(=O)N[C@@H]2CC[C@H](CC(=O)N3CCN(C)CC3)O[C@@H]2CO)c1 | inactive |
| C[C@@H]1CN([C@H](C)CO)C(=O)c2cc(NS(=O)(=O)c3cccs3)ccc2O[C@@H](C)CCCCO[C@H]1CN(C)Cc1ccc(C(F)(F)F)cc1 | active |
| C[C@@H]1CN([C@@H](C)CO)C(=O)c2cccc(NS(=O)(=O)c3ccc(Cl)cc3)c2O[C@H]1CN(C)Cc1ccc(Oc2ccccc2)cc1 | inactive |
| C[C@H]1CN([C@@H](C)CO)C(=O)c2cccc(NC(=O)Nc3ccc4c(c3)OCO4)c2O[C@@H]1CN(C)Cc1ccc(-c2ccccc2)cc1 | inactive |

| Compound | cytotoxicity call |
| --- | --- |
| C[C@@H]1O[C@@H](O[C@H]2[C@H](OC(=O)[C@]34CCC(C)(C)C[C@H]3C3=CC[C@H]5[C@@]6(C)CC[C@H](O[C@@H]7O[C@H](CO)[C@@H](O)[C@H](O)[C@H]7O)C(C)(C)[C@@H]6CC[C@@]5(C)[C@]3(C)C[C@H]4O)OC[C@H](O)[C@@H]2O)[C@H](O)[C@H](O[C@@H]2OC[C@H](O)[C@H](O)[C@H]2O)[C@H]1O[C@@H]1OC[C@@H](O)[C@H](O[C@@H]2OC[C@H](O)[C@H](O)[C@H]2O)[C@H]1O | active |
| CN(Cn1[nH]c(=O)ccc1=O)c1ccccc1 | inactive |
| C[C@@H](N)c1ccc(C(=O)Nc2ccnc3[nH]ccc23)cc1 | active |
| C[C@@H]1CCCCO[C@H](CN(C)Cc2ccncc2)[C@H](C)CN([C@H](C)CO)C(=O)c2cc(NC(=O)c3ccccc3)ccc2O1 | inactive |
| Cc1ccc(S(=O)(=O)N(C)C[C@@H]2OCCCC[C@H](C)Oc3ccc(NC(=O)NC4CCCCC4)cc3C(=O)N([C@@H](C)CO)C[C@@H]2C)cc1 | inactive |
| C[C@@H]1CCCCO[C@H](CN(C)C(=O)Cc2ccccc2)[C@@H](C)CN([C@H](C)CO)C(=O)c2cc(NC(=O)Cc3ccccc3)ccc2O1 | inactive |
| C[C@@H]1CCCCO[C@H](CN(C)C)[C@@H](C)CN([C@H](C)CO)C(=O)c2cc(NC(=O)Nc3ccc(C(F)(F)F)cc3)ccc2O1 | inactive |
| C[C@@H]1CCCCO[C@@H](CN(C)Cc2ccc3c(c2)OCO3)[C@H](C)CN([C@@H](C)CO)C(=O)c2cc(NS(=O)(=O)c3ccc(F)cc3)ccc2O1 | inactive |
| COc1ccc(NC(=O)Nc2ccc3c(c2)C(=O)N([C@H](C)CO)C[C@@H](C)[C@@H](CN(C)Cc2ccc(C(F)(F)F)cc2)O3)cc1 | inactive |
| COc1ccc(CN(C)C[C@@H]2OCCCC[C@H](C)Oc3ccc(NS(=O)(=O)c4ccc(Cl)cc4)cc3C(=O)N([C@@H](C)CO)C[C@H]2C)cc1 | active |
| CCCNC(=O)N1C[C@H](O)COC[C@@H]2O[C@H](CC(=O)NCCCN3CCOCC3)CC[C@H]21 | inactive |
| C[C@H]1CN([C@@H](C)CO)C(=O)Cc2cc(NC(=O)Nc3ccc(F)cc3)ccc2O[C@H]1CN(C)Cc1ccc(C(=O)Nc2ccccc2N)cc1 | active |
| COc1ccc(-c2oc3cc(OC)c(OC)c(OC)c3c(=O)c2OC)cc1 | inactive |
| C[C@H]1CN([C@@H](C)CO)C(=O)c2cccc(NC(=O)c3ccc(-c4nccs4)cc3)c2O[C@@H]1CN(C)Cc1ccc(-c2ccccc2)cc1 | inactive |
| CN1CCN(C(=O)C[C@H]2CC[C@@H]3[C@H](COC[C@@H](O)CN3C(=O)C3CC3)O2)CC1 | inactive |
| COc1ccc(CNC(=O)N(C)C[C@@H]2OCc3ccccc3-c3c(n(C)c4ccccc34)C(=O)N([C@@H](C)CO)C[C@@H]2C)cc1 | inactive |
| COc1cccc(NC(=O)N[C@H]2C=C[C@H](CC(=O)N3CCN(C)CC3)O[C@@H]2CO)c1 | inactive |
| C[C@@H]1CN([C@H](C)CO)C(=O)Cc2cc(NC(=O)Nc3ccc(F)cc3)ccc2O[C@@H]1CN(C)Cc1ccc(C(F)(F)F)cc1 | active |
| O=C1CCC(=O)NCC/C=C/CCN1 | inactive |
| Cc1noc(C)c1NC(=O)Nc1cccc2c1O[C@H](CN(C)C(=O)NC(C)C)[C@@H](C)CN([C@@H](C)CO)C2=O | inactive |
| Cc1ccc(S(=O)(=O)Nc2ccc3c(c2)CC(=O)N([C@@H](C)CO)C[C@H](C)[C@@H](CN(C)Cc2ccc(Cl)c(Cl)c2)O3)cc1 | inactive |
